Data from PubChem BioAssay (NCATS).
Results filed as inconclusive are left out. The source made the active and inactive calls. Calls follow the shape of the dose curve; as a rule, active = well fitted cell-killing curve with a large enough effect; inconclusive = small, poorly fitted or top-dose-only effect, or effect the other way; inactive = flat fitted curve, though single readings scatter.

Tests used:
Experiment in all cases: Primary qHTS to identify gynecologic anti-cancer compounds using libraries of approved drugs and bioactive compounds (AID 1345084); also: nearly all actives have a fitted effect of over 55% in size
Settings in all cases: Gynecologic cancer cell panel viability, ATPlite luminescence, 48 h; series mostly up to 57.5 µM
OV90 = system: OV90
Summary of the method: (§1)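 ATP-based viability (ATPlite), 1,000 cells/well, 16 h pre-incubation, 48 h compound at 37 C, 5% CO2, 15 min RT before read.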

PA-1 = system: PA-1
Summary of the method: as §1

SKOV3 = system: SKOV3
Summary of the method: as §1

Tov-21-G = system: Tov-21-G
Summary of the method: as §1

Tov112D = system: Tov112D
Summary of the method: as §1
% is scaled to controls: 0 for no effect and ±100 for the full control effect.

CC(=O)O[C@@H]1C=C2[C@H](CC[C@@]3(C)[C@@]2(O)CC[C@H]2Cc4c([nH]c5ccccc45)[C@@]23C)O[C@@H]1C(C)(C)O
inactive: Potency (OV90) | Potency (PA-1) | Potency (SKOV3) | Potency (Tov-21-G) | Potency (Tov112D)

COC(=O)[C@]1(C)CCC[C@@]2(C)C(=O)CC[C@H]3C(=O)C=C(CC[C@@H]21)C3O (stereo not given in full)
inactive: Potency (OV90) | Potency (PA-1) | Potency (SKOV3) | Potency (Tov-21-G) | Potency (Tov112D)

C/C=C(\C)C(=O)OC[C@H]1O[C@@H](O[C@H]2[C@@H](O[C@H]3O[C@H](COC(=O)/C(C)=C/C)[C@@H](O)[C@H](O)[C@H]3O[C@@H]3O[C@H](CO)[C@@H](O)[C@H](OC(=O)/C(C)=C/C)[C@H]3O)O[C@H](COC(=O)/C(C)=C/C)[C@@H](O)[C@@H]2O)[C@H](O)[C@@H](O)[C@@H]1O
inactive: activity change, negative = cytotoxicity (OV90) -2.51% [at 11.6 µM] | activity change, negative = cytotoxicity (PA-1) -18.4% [at 11.6 µM] | activity change, negative = cytotoxicity (SKOV3) 3.76% [at 11.6 µM] | activity change, negative = cytotoxicity (Tov-21-G) 2.42% [at 11.6 µM] | activity change, negative = cytotoxicity (Tov112D) 2.79% [at 11.6 µM]

C[C@@H]1O[C@@H](O[C@H]2[C@H](O[C@H]3[C@H](O[C@H]4CC[C@@]5(C)C(CC[C@]6(C)C5CC=C5[C@@H]7CC(C)(C)C[C@@H](O)[C@]7(C)CC[C@]56C)C4(C)C)O[C@H](C(=O)O)[C@@H](O)[C@@H]3O)O[C@H](C(=O)O)[C@H](O)[C@@H]2O)[C@H](O)[C@H](O)[C@H]1O (stereo not given in full)
inactive: activity change, negative = cytotoxicity (OV90) 9.77% [at 11.6 µM] | activity change, negative = cytotoxicity (PA-1) 12.6% [at 11.6 µM] | activity change, negative = cytotoxicity (SKOV3) 6.58% [at 11.6 µM] | activity change, negative = cytotoxicity (Tov-21-G) 9.44% [at 11.6 µM] | activity change, negative = cytotoxicity (Tov112D) 4.96% [at 11.6 µM]

C/C=C/C=C/C1=C2C(=O)C3(C)C4C(C(=O)CC(O)/C=C/C)=C(O1)C1(C)C2C2(C)OC1(O)C4(C)OC23O (stereo not given)
inactive: Potency (OV90) | Potency (PA-1) | Potency (SKOV3) | Potency (Tov-21-G) | Potency (Tov112D)

COc1cc(/C=C/c2ccccc2)c(C(=O)O)c(O)c1CC=C(C)C
inactive: Potency (OV90) | Potency (PA-1) | Potency (SKOV3) | Potency (Tov-21-G) | Potency (Tov112D)

CC(C)=CCC(O)[C@](C)(O)C1[C@H](O)C[C@@]2(C)C3CC=C4C(C[C@H](O)[C@@H](O[C@@H]5O[C@H](CO)[C@@H](O)[C@H](O)[C@H]5O)C4(C)C)[C@]3(C)C(=O)C[C@]12C (stereo not given in full)
inactive: Potency (OV90) | Potency (PA-1) | Potency (SKOV3) | Potency (Tov-21-G) | Potency (Tov112D)

C=C1C(=O)OC[C@H]2C(C(=O)O)=CC3CC(C)(C)C[C@@]132 (stereo not given in full)
inactive: Potency (OV90) | Potency (PA-1) | Potency (SKOV3) | Potency (Tov-21-G) | Potency (Tov112D)

Nc1ccc(-n2nc(C(F)(F)F)cc2C(F)(F)F)cc1
inactive: Potency (OV90) | Potency (PA-1) | Potency (SKOV3) | Potency (Tov-21-G) | Potency (Tov112D)

O=C(O)c1cccc(C(=O)CCC2OC(n3cnc4c(=O)[nH]cnc43)C(O)C2O)c1 (stereo not given)
inactive: Potency (OV90) | Potency (PA-1) | Potency (SKOV3) | Potency (Tov-21-G) | Potency (Tov112D)

C[C@@H]1[C@H](O)[C@@H]2OC(=O)C3=C2[C@H](CCC3)[C@@]12C[C@@H](c1ccoc1)OC2=O
inactive: Potency (OV90) | Potency (PA-1) | Potency (SKOV3) | Potency (Tov-21-G) | Potency (Tov112D)

CC(C)(O)C1CCC2(C)CCCC(C)(O)C2C1 (stereo not given)
inactive: Potency (OV90) | Potency (PA-1) | Potency (SKOV3) | Potency (Tov-21-G) | Potency (Tov112D)

C[C@H](/C=C/[C@@]1(O)[C@H](C)CC(=O)CC1(C)C)O[C@@H]1O[C@H](CO[C@@H]2OC[C@@H](O)[C@H](O)[C@H]2O)[C@@H](O)[C@H](O)[C@H]1O
inactive: Potency (OV90) | Potency (PA-1) | Potency (SKOV3) | Potency (Tov-21-G) | Potency (Tov112D)

CC(C)=C1CC2[C@](C)(CC[C@@H](OC(=O)C3(C)OC3C)[C@@]2(C)O)CC1=O (stereo not given in full)
inactive: Potency (OV90) | Potency (PA-1) | Potency (SKOV3) | Potency (Tov-21-G) | Potency (Tov112D)

O=C(Cc1ccc(Cl)cc1)Nc1cnccc1C(=O)O
inactive: Potency (OV90) | Potency (PA-1) | Potency (SKOV3) | Potency (Tov-21-G) | Potency (Tov112D)

COc1ccc(/C=C/C(=O)N2CCCC2)cc1
inactive: Potency (OV90) | Potency (PA-1) | Potency (SKOV3) | Potency (Tov-21-G) | Potency (Tov112D)

O=C(O)c1ccnc2cc(C(OCC3CCC(F)(F)CC3)c3ccccc3Cl)[nH]c12 (stereo not given)
inactive: Potency (OV90) | Potency (PA-1) | Potency (SKOV3) | Potency (Tov-21-G) | Potency (Tov112D)

CC1=C(C)C(=O)OC(C(C)C2C(O)CC3C4C5OC5C5(O)CC(OC6OC(CO)C(OC7OC(C)C(O)C(O)C7O)C(O)C6O)CC(O)C5(C)C4CCC32C)C1 (stereo not given)
inactive: Potency (OV90) | Potency (PA-1) | Potency (SKOV3) | Potency (Tov-21-G) | Potency (Tov112D)

CC1(C)CC[C@]2(C(=O)O[C@@H]3O[C@H](CO)[C@@H](O)[C@H](O)[C@H]3O)CC[C@]3(C)C(=CCC4[C@@]5(C)C[C@@H](O)[C@H](O)[C@@](C)(CO)C5[C@H](O)C[C@]43C)C2[C@@H]1O (stereo not given in full)
inactive: Potency (OV90) | Potency (PA-1) | Potency (SKOV3) | Potency (Tov-21-G) | Potency (Tov112D)

C=C1CC2C3(C)C(O)CC(=O)C(C)(C)C3C(O)C(OC(C)=O)C2(C)C2C(=O)OC(C)(C(=O)OC)C(=O)C12C (stereo not given)
inactive: Potency (OV90) | Potency (PA-1) | Potency (SKOV3) | Potency (Tov-21-G) | Potency (Tov112D)

O=C(/C=C/c1ccc(O)c(O)c1)O[C@H]1[C@@H]2C=CO[C@@H](O[C@@H]3O[C@H](CO)[C@@H](O)[C@H](O)[C@H]3O)[C@@H]2[C@@]2(CO)O[C@@H]12
inactive: Potency (OV90) | Potency (PA-1) | Potency (SKOV3) | Potency (Tov-21-G) | Potency (Tov112D)
